Experimental findings from PubChem BioAssay AID436 (Emory University Molecular Libraries Screening Center, 2006) are described below.

The campaign covered roughly 72,000 compounds. About 350 (0.49%) were called active. This is one part of a sample in which actives are shown more often than they occur. Unmarked numbers belong to inactive results.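 How the source made its calls: active means activity remaining at or below 50% of control, provided the compound also passes the data quality filters; inactive means the rest, including low values that fail the filters.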

Ubiquitin carboxyl-terminal hydrolase BAP1 (Homo sapiens), sequence (Q92560 whole entry, looked up): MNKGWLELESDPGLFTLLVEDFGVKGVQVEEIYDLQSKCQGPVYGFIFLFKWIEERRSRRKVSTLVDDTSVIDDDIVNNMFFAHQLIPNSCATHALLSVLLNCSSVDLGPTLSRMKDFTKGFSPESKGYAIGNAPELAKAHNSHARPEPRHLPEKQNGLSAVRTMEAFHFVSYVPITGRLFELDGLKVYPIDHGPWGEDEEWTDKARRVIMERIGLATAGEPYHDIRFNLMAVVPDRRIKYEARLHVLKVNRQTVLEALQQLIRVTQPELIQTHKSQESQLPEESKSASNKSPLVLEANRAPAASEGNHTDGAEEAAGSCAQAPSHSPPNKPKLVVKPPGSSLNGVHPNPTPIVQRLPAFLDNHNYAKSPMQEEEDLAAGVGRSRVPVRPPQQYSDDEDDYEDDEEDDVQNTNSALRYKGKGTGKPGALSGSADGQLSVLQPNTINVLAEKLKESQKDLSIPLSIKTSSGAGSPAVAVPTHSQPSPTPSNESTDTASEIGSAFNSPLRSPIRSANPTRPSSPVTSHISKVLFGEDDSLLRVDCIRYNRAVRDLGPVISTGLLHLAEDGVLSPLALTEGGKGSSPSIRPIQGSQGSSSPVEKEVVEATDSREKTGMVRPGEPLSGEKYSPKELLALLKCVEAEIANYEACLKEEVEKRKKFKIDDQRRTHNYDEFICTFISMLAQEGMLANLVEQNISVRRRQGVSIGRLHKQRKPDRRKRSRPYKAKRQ

This test has as its target Ubiquitin carboxyl-terminal hydrolase BAP1 (Homo sapiens) (UniProt Q92560). The experiment in a line: BAP1 ubiquitin hydrolase activity blockers – biochemical, Ub-AMC fluorescence, kinetic, primary screen (AID 436).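 Further: 100% = DMSO wells rate and 0% = substrate alone blank rate.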 Particulars: recombinant BAP1, Ub-AMC hydrolysis fluorescence kinetic; at 20 µM; active compounds read low.
`CCCCCn1c(=O)c(C(=O)NCc2ccccn2)c(O)c2ccccc21`: the activity remaining (% of control) was 39.6% (active).

In the case of `O=C1c2ccccc2C(=O)N1Cc1nc2ccccc2c(=O)n1-c1nccs1`, the activity remaining (% of control) is 84.5%. Turning to `CC(=O)c1c(O)c(C)c(O)c(Cc2c(O)c3c(c(C(=O)/C=C/c4ccccc4)c2O)OC(C)(C)C=C3)c1O`, the activity remaining (% of control) is 14.8% (active).

`COc1ccccc1OC(=O)c1ccc(C)c(S(=O)(=O)N2CCOCC2)c1`: the activity remaining (% of control) was 104%. As for `CCCCC[n+]1ccc(-c2cc[n+](CCCCC)cc2)cc1`, the figure is 101%. Regarding `C=CCN1CCC2(C)c3cc(O)ccc3CC1[C@@H]2C` (stereo partly drawn), the activity remaining (% of control) was 96.1%.

With `Cc1ccc(Cn2c(C)c3cnn(CC(=O)N4CCC5(CC4)OCCO5)c(=O)c3c2C)cc1`, the activity remaining (% of control) was 105%. Regarding `O=C(O)C1C2CCC(O2)C1C(=O)O` (stereo not drawn), the activity remaining (% of control) was 97.4%.
